Assay outcomes (PubChem)
IDE exosite FP: insulin-degrading enzyme (human) exo-site inhibition; P14735; purified IDE, FL-6b probe fluorescence polarization; hits give low values; z-score at 20 µM; hit rate 6.3% among 17,000;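 active means z-score of -3 or lower, meaning strong loss of probe binding signal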;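 further: His-tagged human IDE residues 42-1019 made in E. coli with 30 nM FL-6b probe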
An asterisk follows results filed as active; ! = not active in a repeat. Shown is part of a subset that was picked to be rich in hits.

SMILES	IDE exosite FP
CN(C)C(=O)c1ccc(-c2ccc(C3[C@@H]4CN(C(=O)c5ccccn5)C[C@H]3N4)cc2)cc1 (some centres not stated)	1.1
O=C(Nc1ccccc1F)N1CCCCN2[C@H](CO)[C@H](c3ccc(-c4cccnc4)cc3)[C@H]2C1	-0.4
O=C(Cc1ccccn1)N1CC(=O)N2[C@@H](CO)[C@@H](c3ccc(-c4ccccc4)cc3)[C@@H]2C1	-5.6*
CCCC#Cc1ccc([C@H]2[C@@H](CO)N3C(=O)CN(S(=O)(=O)Cc4ccccc4)C[C@@H]23)cc1	1.1
COCC(=O)N1CC(=O)N2[C@H](C1)[C@H](c1ccc(Br)cc1)[C@@H]2CO	3.4
CN(C)C(=O)c1cc2c(c(-c3cccc(C4=CCCCC4)c3)n1)[C@H](CCO)N(S(C)(=O)=O)C2	1.2
OC[C@H]1[C@@H](c2ccc(C#Cc3ccccc3F)cc2)[C@H]2CN(Cc3cncnc3)CCCCN21	-2.1
Cc1ccc(S(=O)(=O)N[C@H]2C=C[C@H](CC(=O)NCc3ccc(Cl)c(Cl)c3)O[C@H]2CO)cc1	1.4
OC[C@H]1[C@@H](c2ccc(-c3ccccc3F)cc2)[C@H]2CN(Cc3ccncc3)CCCCN21	-2.3
O=C(Nc1ccccc1)N1CCCCN2[C@H](CO)[C@H](c3ccc(C#Cc4cccnc4)cc3)[C@H]2C1	-1.1
O=C([C@@H]1[C@@H](CO)[C@@H]2Cn3c(cccc3=O)[C@H]1N2)N1CCc2ccccc2C1	-0.17
N#C[C@@H]1[C@@H](c2ccc(C#Cc3ccccc3F)cc2)[C@H](CO)N1C(=O)c1cccnc1	-2.5
COCC(=O)NC[C@H]1[C@@H](c2ccccc2)[C@@H](CO)N1C(=O)c1ccccc1	-0.093
Cc1ccccc1-c1ccc(C2[C@@H]3CN(C(=O)C4CCOCC4)C[C@H]2N3)cc1 (some centres not stated)	-7.7*!
N#C[C@H]1[C@@H](c2ccccc2)[C@@H](CO)N1S(=O)(=O)c1ccc(-c2ccccc2)cc1	1.6
COc1cccc(-c2ccc(C3[C@@H]4CN(S(=O)(=O)c5ccccc5C)C[C@H]3N4)cc2)c1 (some centres not stated)	-1.6
C/C=C/c1ccc([C@@H]2[C@H](CO)N3C(=O)CN(S(=O)(=O)c4ccccc4)C[C@@H]23)cc1	0.43
CCC(=O)NC[C@H]1[C@H](c2ccc(-c3cccc(F)c3)cc2)[C@@H](CO)N1C(=O)CC	2.4
CCCNC(=O)N1CCC2(CC1)CN(Cc1cccc(OC)c1)[C@@H](CO)c1[nH]c3cc(OC)ccc3c12	-3.1*
Cc1ccccc1-c1ccc([C@H]2[C@@H](CO)N3CCCCN(C(=O)Nc4ccc(F)cc4)C[C@H]23)cc1	-7.1*
C/C=C/c1ccc([C@@H]2[C@@H](CN(CC)C(C)=O)N(S(C)(=O)=O)[C@H]2CO)cc1	0.33
COc1ccc(C#Cc2ccc([C@H]3[C@@H](CO)N4C(=O)CN(C(C)=O)C[C@@H]34)cc2)cc1	3.9
CCC(=O)N1CC(=O)N2[C@H](CO)[C@H](c3ccc(-c4ccccc4F)cc3)[C@@H]2C1	-2.1
CN1CCN(C(=O)C[C@@H]2CC[C@H]3[C@H](COc4ccc(NC(=O)C5CCOCC5)cc4C(=O)N3C)O2)CC1	-0.53
N#C[C@@H]1[C@@H](c2ccccc2C2=CCCC2)[C@H](CO)N1C(=O)NC1CCCCC1	-0.022
SMILES	IDE exosite FP
OC[C@H]1[C@@H](c2ccc(-c3ccccc3)cc2)[C@H]2CN(CCC(F)(F)F)CCCCN21	1.8
CC(C)NC(=O)N1CCCCN2[C@H](CO)[C@@H](c3ccc(C#C[C@H](C)O)cc3)[C@H]2C1	0.032
CN(C)C(=O)c1ccc(-c2ccc([C@H]3[C@@H](C#N)N(C(=O)Cc4ccccn4)[C@H]3CO)cc2)cc1	-2.1
CCC(=O)N1[C@H](CNC(=O)COC)[C@H](c2ccc(-c3ccccc3)cc2)[C@@H]1CO	-2.8
CC(C)NC(=O)N[C@@H]1CC[C@@H](CC(=O)NCCCN(C)C)O[C@H]1CO	0.036
O=C(c1ccc(F)cc1)N1CC(=O)N2[C@H](C1)[C@H](c1ccc(/C=C/c3ccccc3)cc1)[C@@H]2CO	-2.8
CCN1CC(=O)N2[C@H](CO)[C@H](c3ccc(-c4ccccc4F)cc3)[C@@H]2C1	-0.055
Cc1cccc(-c2ccc([C@H]3[C@H](CO)N4C(=O)CN(C(=O)c5cccnc5)C[C@@H]34)cc2)c1	-9.6*
COc1ccccc1NC(=O)N1C[C@@H]2[C@H](c3ccccc31)[C@H](CO)N2C(=O)C1CCCC1	2.9
Cc1ccc(S(=O)(=O)NCC[C@@H]2CC[C@@H](NC(=O)c3cccnc3)[C@@H](CO)O2)cc1	3.3
O=C(C[C@@H]1CC[C@@H]2[C@H](COC[C@@H](O)CN2C(=O)Nc2cccc(F)c2)O1)NCCCN1CCOCC1	-1.1
Cc1cccc(-c2ccc([C@H]3[C@@H](CO)N4C(=O)CN(C(=O)c5cccnc5)C[C@@H]34)cc2)c1	-8.6*
COC(=O)c1ccc(CN2CC(=O)N3[C@H](CO)[C@@H](c4ccc(Br)cc4)[C@H]3C2)cc1	2.8
CC(C)NC(=O)N1CCCCN2[C@H](CO)[C@H](c3ccc(C#Cc4ccccc4F)cc3)[C@H]2C1	-4.5*
O=C(c1ccc(F)cc1)N1CC(=O)N2[C@@H](CO)[C@@H](c3ccc(-c4ccccc4F)cc3)[C@@H]2C1	-0.78
C/C=C/c1ccc([C@@H]2[C@@H](CO)N3C(=O)CN(C(=O)Nc4ccccc4F)C[C@@H]23)cc1	2.1
O=C(c1cccnc1)N1CC(=O)N2[C@H](CO)[C@H](c3ccc(-c4cccnc4)cc3)[C@H]2C1	-0.66
O=C(C1CCCC1)N1CC(=O)N2[C@H](C1)[C@H](c1ccc(-c3ccccc3F)cc1)[C@@H]2CO	-2.9
COc1ccccc1-c1ccc([C@@H]2[C@H](CO)N3CCCCN(Cc4ccncc4)C[C@@H]23)cc1	-8.9*
O=C(c1ccncc1)N1CC(=O)N2[C@H](CO)[C@H](c3ccc(C#CCC4CCCC4)cc3)[C@H]2C1	-0.18
C[C@H]1CN([C@@H](C)CO)C(=O)c2cc(Br)cnc2O[C@H]1CN(C)Cc1ccc(Oc2ccccc2)cc1	-3.5*
C[C@H]1CC(=O)NCC/C=C\C[C@H](c2cccc(Cl)c2)NC1=O	-1
Cc1cccc(-c2ccc([C@@H]3[C@H](CO)N4CCCCN(C(=O)NC(C)C)C[C@@H]34)cc2)c1	-11*
COc1ccccc1-c1ccc([C@@H]2[C@@H](CO)N(C(=O)C3CC3)[C@H]2C#N)cc1	-7.8*
Cc1ccccc1NC(=O)C[C@H]1CC[C@H]2[C@@H](COc3ccc(NC(=O)NC(C)C)cc3C(=O)N2C)O1	-1.2
SMILES	IDE exosite FP
COc1ccc2c3c(n(C)c2c1)[C@H](CO)N(Cc1cc(F)ccc1F)CC31CN(C(=O)C2CC2)C1	-1.8
O=C(CCN1CCCCC1)N[C@H]1CC[C@@H](CC(=O)N2CCC(Cc3ccccc3)CC2)O[C@H]1CO	-0.25
COc1ccccc1C#Cc1ccc([C@@H]2[C@@H](CO)N3CCCCN(C(=O)C4CCC4)C[C@@H]23)cc1	-9*
CN(C)C(=O)C[C@H]1C[C@@H]2c3cc(NC(=O)c4cccnc4)ccc3O[C@@H]2[C@H](CO)O1	-0.57
CC(=O)N1CCCCN2[C@H](CO)[C@H](c3ccc(-c4cccc(C)c4)cc3)[C@@H]2C1	3.6
COc1cccc(C#Cc2ccc([C@@H]3[C@H]4CN(C(=O)c5ccccc5)CC(=O)N4[C@H]3CO)cc2)c1	3.7
